# An excerpt weighted towards active compounds, which were near 2.5% of everything screened.
# PfM18AAP inh: PfM18AAP enzyme inhibition; recombinant PfM18AAP, H-Glu-NHMec fluorogenic cleavage; inhibition, % at 7.35 µM; actives 1.2% (n = 290,000); AID 1822;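 active = inhibition above the campaign mean inhibition over all tested compounds plus 3 SD, cut at about 28% in these data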;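 note: 0% = plate median of test compound wells and 100% = 2 mM ZnCl2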
# HDAC3 inhib: inhibitors of human histone deacetylase 3; O15379; recombinant HDAC3, fluorogenic peptide/trypsin coupled, fluorescence; inhibition, % at 8.3 µM; actives 0.15% (n = 320,000); in the data active = inhibition above about 26%, passing the limit was not always enough; inconclusive = no clear call, values can overlap the other calls
# UBC9 SUMO inh: SUMOylation inhibition; inhibition, % at 35 µM; actives 0.36% (n = 290,000); HTRF SUMOylation assay, SAE1/SAE2 + UBC9, in vitro; AID 2006; in the data active = inhibition above about 50%, passing the limit was not always enough; inconclusive = no clear call, values can overlap the other calls
# Target sequence (P63279 whole entry, looked up): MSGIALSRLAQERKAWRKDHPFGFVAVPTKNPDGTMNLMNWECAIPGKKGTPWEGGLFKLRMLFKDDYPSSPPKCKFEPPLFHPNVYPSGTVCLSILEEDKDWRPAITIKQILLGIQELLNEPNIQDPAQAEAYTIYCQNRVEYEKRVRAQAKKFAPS
# G6PDH CS: L. mesenteroides G6PDH inhibition counter-screen | inhibition, % at 5 µM | Purified L. mesenteroides G6PDH, diaphorase/resazurin coupled fluorescence, 45 min | actives 0.12% (n = 200,000); in the data active = inhibition above about 50%
# p97 inhibitor: human p97 ATPase inhibition; inhibition, % at 8 µM; actives 0.42% (n = 220,000); recombinant p97 ATPase, Kinase-Glo ATP luminescence, 3 h; P55072; AID 1481; in the data active = inhibition above about 15%;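 note: 0% = DMSO vehicle and 100% = wells lacking enzyme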
# PHOSPHO1 inh: inhibitors of human PHOSPHO1 phosphatase; Q8TCT1; recombinant PHOSPHO1, absorbance phosphatase assay; inhibition, % at 13.3 µM; actives 1.1% (n = 290,000); in the data active = inhibition above about 60%
# Target sequence (Q8TCT1 whole entry, looked up): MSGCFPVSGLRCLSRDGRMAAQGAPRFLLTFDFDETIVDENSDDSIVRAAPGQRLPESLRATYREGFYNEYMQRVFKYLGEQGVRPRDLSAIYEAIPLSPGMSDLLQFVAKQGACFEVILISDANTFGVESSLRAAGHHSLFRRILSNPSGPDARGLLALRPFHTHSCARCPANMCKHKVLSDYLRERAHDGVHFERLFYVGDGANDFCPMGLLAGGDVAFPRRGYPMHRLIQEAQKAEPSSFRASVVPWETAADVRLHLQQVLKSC
# The depositor's hits bear a star; u = inconclusive; x = no result given.
SMILES,PfM18AAP inh,HDAC3 inhib,UBC9 SUMO inh,G6PDH CS,p97 inhibitor,PHOSPHO1 inh
COc1ccc(-n2c(COc3ccc(C)cc3)nnc2SCc2ccc(C#N)cc2)cc1,6,21,-6,2,-7,73*
CC(C)(O)c1[nH]c2cc(F)ccc2c1C(C)(C)O,6,-7,-2,x,x,-2
COCCn1c(SC(C)C(=O)Nc2ccc(N3CCOCC3)cc2)nnc1-c1ccncc1 (centres undefined),x,-3,x,x,x,x
CN(CC(=O)Nc1ccccc1-c1ccccc1)Cc1ccccc1Cl,2,14,-1,2,-6,12
CCCCn1c(N)c(N(CC)C(=O)c2cnc(C)cn2)c(=O)[nH]c1=O,x,-8,x,x,x,x
COc1ccc(S(=O)(=O)N2CCC(C(=O)NC3CC(C)(C)NC(C)(C)C3)CC2)cc1,3,-4,x,x,x,70*
Oc1ccccc1CNc1cccc2cccnc12,22,3,76*,52*,-2,23
Cc1cccc(-c2nnc(SCC(=O)NCc3ccc4c(c3)OCO4)n2C)c1,-7,-9,12,2,1,72*
CCN(CC)C(=O)CSc1nnc(-c2ccccc2)n1-c1ccccc1,2,7,7,3,2,82*
O=C(N/N=C/c1ccc([N+](=O)[O-])o1)c1ccc2c(c1)OCO2,30*,7,6,x,x,-4
Cc1ccccc1CSc1nnnn1-c1ccc(C(N)=O)cc1,3,-2,-12,x,x,18
Cc1ccc(Nc2nc(N/N=C/c3c[nH]c4ccccc34)nc(N3CCOCC3)n2)cc1,6,26*,-38,-13,5,8
CCc1ccc(OCC(=O)N/N=C2\CC(=O)c3ccccc32)cc1,-5,4,87*,18,7,28
Cn1c(N)c(C#N)c2c(c1=S)CSC(C)(C)C2,11,-3,48,15,0,91*
Cc1cccc2sc(NNC(=O)c3cc(-c4cccs4)nc4ccccc34)nc12,31*,-4,-10,10,7,-4
Cc1ccn2c(Nc3ccc4c(c3)OCO4)c(-c3ccc(O)cc3)nc2c1,31*,-125,4,x,0,24
O=C(NC1CCCCC1)NC1CCN(C(=S)NCc2ccco2)CC1,0,-1,2,7,4,82*
O=C(CSc1nnc(COc2ccc(Cl)cc2)n1Cc1ccco1)c1ccccc1F,17,2,5,2,1,96*
COc1cccc(-c2nnc(SCC(=O)NCc3ccc4c(c3)OCO4)n2Cc2ccco2)c1,-14,-1,0,0,2,76*
CCCC[n+]1c(C)sc2ccc(C)cc21,7,3,7,13,2,21
Cc1nnc(NC(=O)CSc2nnc3ncccn23)s1,-1,0,2,x,x,37
Cc1cccc(-c2n[nH]c(=S)n2/N=C/C=C/c2ccco2)c1,11,1,x,x,4,42
CC1=NN(c2ccc(Cl)c(C(=O)O)c2)C(=O)/C1=C\c1ccc(-c2ccc(C(=O)O)cc2)o1,0,x,82*,-8,6,-114
O=C(NNc1nc2cc3c(cc2s1)OCCO3)c1ccc(F)cc1,27,-3,25,4,0,27
CCN(CC)C(=O)c1c(NC(=O)c2ccccc2)sc(C)c1C,-1,2,14,1,15*,4
SMILES,PfM18AAP inh,HDAC3 inhib,UBC9 SUMO inh,G6PDH CS,p97 inhibitor,PHOSPHO1 inh
O=C(O)CCCn1c(O)c(C=C2N=c3ccccc3=N2)sc1=S,-2,7,-8,x,8,15
Cc1ccc(S(=O)(=O)N2CCCCC2CCNC(=O)C(=O)NCC2CCCO2)cc1 (centres undefined),x,-5,x,x,x,x
COc1cc(C[C@@H](CO)[C@H](CO)Cc2ccc(O)c(OC)c2)ccc1O,x,-8,x,x,x,x
O=C(Nc1nnc(-c2ccco2)s1)c1ccccc1,6,-8,9,8,4,74*
c1coc(Cn2c(SCc3nc4ccccc4[nH]3)nnc2-c2cnccn2)c1,7,1,4,7,3,90*
C=CCNc1nc(-c2ccc(OC)cc2OC)cs1,15,7,0,4,8,61*
COc1cccc(OC)c1OCCN(C)C,31*,-2,11,22,6,16
O=[N+]([O-])c1cccc(C=Nc2cccc3ccccc23)c1O,15,-5,51*,x,x,29
COc1ccc(N/C=C2\CCOC2=O)cc1,-1,3,-17,8,-1,15
CCOc1cc(C(=O)Nc2ccccc2N2CCOCC2)ccc1OCC(=O)N1CCOCC1,x,3,x,x,x,x
O=C(O)c1cccc(NC2=C(Cl)C(=O)c3ccccc3C2=O)c1,8,x,31,52*,3,11
CCCCCC(=O)Nc1nc(C)c(-c2csc(Nc3cc(Cl)ccc3OC)n2)s1,-2,-18,11,3,-2,89*
CCc1ccccc1Oc1ccc(S(=O)(=O)N2CCN(C)CC2)cn1,x,1,x,x,x,x
O=c1cnnc(N/N=C/c2cccs2)[nH]1,30*,4,-1,x,8,42
N#Cc1c(-c2ccncc2)c2c([nH]c1=S)CCCC2,11,5,8,-6,-1,77*
O=C1C=C(Nc2ccc(Cl)cc2)CC(c2ccco2)C1 (centres undefined),10,16,32,1,0,18
CCOC(=O)CNC(=O)C1CCC(CNS(=O)(=O)c2cccc3nsnc23)CC1 (centres undefined),0,x,6,x,x,65*
Cc1[nH]nc(Nc2ccc(O)cc2)c1[N+](=O)[O-],31*,0,8,9,3,1
CCOC(=O)/C(=C/C=C1\Sc2cc(C)c(C)cc2N1CC)C(C)=O,22,x,-22,12,-8,20
CCC1(c2ccccc2)NC(=O)N(CC(=O)Nc2ccc(N3CCCC3)cc2C)C1=O (centres undefined),x,2,x,x,x,x
O=C(Nc1ccccc1-c1nc2ccccc2[nH]1)c1ccc(N2C(=O)CCC2=O)cc1,-6,0,14,4,0,-31
COc1ccc(OC)c(-n2c(-c3cc(-c4ccc(F)cc4)n[nH]3)n[nH]c2=S)c1,0,1,9,-6,-2,91*
COc1ccc(OC(C)C(=O)N(C)Cc2nc(-c3cccc(C)c3)no2)cc1 (centres undefined),-2,-1,-10,x,x,22
Cc1nc2nc(C)n(-c3ccccc3)c2s1,-12,4,15,7,0,71*
COc1ccc(C(=O)/C=C/Sc2nc3ccccc3o2)cc1,6,5,13,x,6,16
Cc1ccc(Cn2c(SCC(C)C)nc3c2c(=O)[nH]c(=O)n3C)cc1,9,-3,35,4,3,90*
